Tests used:
Test in all cases: PBM binding z-score (relative to random genomic background probes); higher = stronger binding; sequences stand for … in GC…GCGATTGACAGCGTAGAATGAAGG
[1] = test system: FXR:RXRa (NR concentration 270 nM, RXRa partner concentration 90 nM)
How it was run: (§1)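 For binding z-scores, the reference was random background probes on custom Agilent 4×180K protein-binding microarrays. These arrays were incubated 1 h with ligand-free nuclear receptor dimers in PBS pH 7.4, 2% milk, 0.02% Triton X-100, 1 mM DTT, 0.2 mg/mL BSA and 0.4 mg/ml salmon testes DNA. Fluorescence was scanned after antibody detection of each partner (one per run) and regression-normalized.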

[2] = test system: LXRa:RXRa (NR concentration 270 nM, RXRa partner concentration 90 nM)
How it was run: as §1

[3] = test system: LXRa homodimer (NR concentration 270 nM)
How it was run: as §1

[4] = test system: LXRb:RXRa (NR concentration 270 nM, RXRa partner concentration 90 nM)
How it was run: as §1

[5] = test system: LXRb homodimer (NR concentration 270 nM)
How it was run: as §1

[6] = test system: PPARa:RXRa (NR concentration 270 nM, RXRa partner concentration 90 nM)
How it was run: as §1

[7] = test system: PPARg:RXRa (NR concentration 180 nM, RXRa partner concentration 90 nM)
How it was run: as §1

[8] = test system: PPARg:RXRa 270nM:90nM, anti-RXR (NR concentration 270 nM, RXRa partner concentration 90 nM)
How it was run: as §1

[9] = test system: PPARg:RXRa 30nM:10nM, anti-RXR (NR concentration 30 nM, RXRa partner concentration 10 nM)
How it was run: as §1

[10] = test system: PPARg:RXRa 90nM:30nM, anti-RXR (NR concentration 90 nM, RXRa partner concentration 30 nM)
How it was run: as §1

[11] = test system: PPARg:RXRa DBDmut IVT, anti-RXR (DBD mutation: RXRa K156A/R161A, NR concentration 270 nM, RXRa partner concentration 90 nM)
How it was run: as §1

[12] = test system: PPARg:RXRa IVT, anti-PPARg (NR concentration 270 nM, RXRa partner concentration 90 nM)
How it was run: as §1

[13] = test system: PPARg DBDmut:RXRa IVT, anti-PPARg (DBD mutation: PPARg1 K132A/R137A, NR concentration 270 nM, RXRa partner concentration 90 nM)
How it was run: as §1

[14] = test system: PPARg DBDmut IVT, anti-PPARg (DBD mutation: PPARg1 K132A/R137A, NR concentration 270 nM)
How it was run: as §1

[15] = test system: PPARg homodimer (NR concentration 180 nM)
How it was run: as §1

[16] = test system: PXR:RXRa (NR concentration 270 nM, RXRa partner concentration 90 nM)
How it was run: as §1

[17] = test system: PXR homodimer (NR concentration 270 nM)
How it was run: as §1

[18] = test system: RARa:RXR (NR concentration 270 nM, RXRa partner concentration 90 nM)
How it was run: as §1

[19] = test system: RARa homodimer (NR concentration 270 nM)
How it was run: as §1

[20] = test system: RARb:RXRa (NR concentration 270 nM, RXRa partner concentration 90 nM)
How it was run: as §1

| Sequence | PBM binding z-score [1] | PBM binding z-score [2] | PBM binding z-score [3] | PBM binding z-score [4] | PBM binding z-score [5] | PBM binding z-score [6] | PBM binding z-score [7] | PBM binding z-score [8] | PBM binding z-score [9] | PBM binding z-score [10] | PBM binding z-score [11] | PBM binding z-score [12] | PBM binding z-score [13] | PBM binding z-score [14] | PBM binding z-score [15] | PBM binding z-score [16] | PBM binding z-score [17] | PBM binding z-score [18] | PBM binding z-score [19] | PBM binding z-score [20] |
| --- | --- | --- | --- | --- | --- | --- | --- | --- | --- | --- | --- | --- | --- | --- | --- | --- | --- | --- | --- | --- |
| ATACCAAGGTGATGGTGAGGTCGTTGATACTAAC | 0.921 | 0.64 | 0.268 | 1.09 | -0.372 | 1.56 | 0.532 | 0.222 | 0.0287 | 0.21 | 0.223 | 1.12 | 0.793 | 0.597 | 1.2 | 2.71 | 1.55 | 1.47 | 0.462 | 1.17 |
| ATCTCTAGGTAAGACTCAGTTCAGTAAAGAACGC | 0.34 | 0.725 | 0.918 | 0.419 | 0.923 | 0.152 | 0.102 | 0.669 | 0.474 | 0.414 | 1.94 | 1.31 | 0.584 | 0.972 | 0.82 | 1.24 | 1.74 | 0.263 | 1.3 | 0.396 |
| ACTAGTTGGTCAGCTGAGGTCGCACACAATTCGG | 1.01 | 0.732 | 0.139 | 1.1 | 0.147 | 1.49 | 0.497 | 0.445 | -0.204 | 0.316 | 1.03 | 1.57 | 0.582 | 0.333 | 0.559 | 3.02 | 0.134 | 1.79 | -0.0842 | 1.91 |
| ATCTCTAGGTAACCAATTTCAGTGAATGCCGAAC | 0.444 | 0.64 | 0.561 | 0.348 | 1.28 | 0.596 | 0.441 | 0.547 | 0.162 | 0.306 | 3.89 | 2.94 | 1.28 | 1.42 | 0.77 | 0.453 | 0.601 | 0.264 | 0.959 | 0.458 |
| CCTAGTTGGTCAGGAGGTCACACAACGGATATGA | 3.71 | 3.52 | 1.69 | 3.53 | 0.623 | 4.25 | 3.47 | 4.16 | 1.47 | 3.3 | 1.95 | 3.66 | 0.747 | 0.329 | 3.64 | 4.16 | 1.53 | 4.94 | 2.05 | 3.63 |
| GCATCTAGGTAATACAAGGTGAAAGTCCGATTGT | 1.09 | 1.15 | 0.539 | 0.383 | -0.273 | 1.5 | 0.956 | 0.984 | 0.0503 | 0.572 | 4.35 | 3.42 | 0.512 | 0.835 | 0.218 | 0.368 | -0.443 | 0.737 | -0.154 | 0.5 |
| CCTACTGGGCCAAGGTCATTTATCAGTCAAAGCA | 3 | 3 | 1.94 | 3.53 | 0.242 | 3.92 | 4.1 | 4.33 | 1.69 | 3.57 | 3.45 | 4.56 | -0.913 | -0.873 | 1.83 | 3.22 | 1.73 | 3.28 | 0.0192 | 3.15 |
| TGAAGGAGGTTATAAGATCAGGGAACGTTGCAAA | 0.559 | 0.855 | -0.0635 | 0.774 | -0.481 | 2.16 | 0.845 | 1.42 | 0.992 | 1.16 | -0.131 | 0.876 | 0.728 | 0.392 | 0.374 | 0.292 | 0.19 | 0.993 | 0.904 | 0.905 |
| TCTTGTAGATCAAGCGGGTTAAGAAAGCCTGAGT | 0.257 | 0.0631 | -0.461 | 0.225 | -0.187 | 0.817 | -0.599 | 1.1 | 2.23 | 1.81 | 1.69 | 0.202 | -0.333 | -0.182 | -0.174 | 0.313 | -0.037 | 0.0624 | -0.21 | 0.093 |
| CGTCCATGGTCAGAGAGGTCAGTGAATGCCGAGT | 1.59 | 1.68 | 0.897 | 1.84 | -0.375 | 2.51 | 0.301 | 0.981 | -0.535 | 0.219 | 0.536 | 0.857 | -0.938 | -0.643 | 1.93 | 3.11 | 1.73 | 2.87 | 0.23 | 3.52 |
| GTACCAACGTGAATAGGTCGTTGATGAGTAGGCG | -0.282 | -0.216 | -0.491 | -0.2 | -0.829 | 0.267 | 0.588 | -0.017 | -0.124 | -0.176 | -0.261 | -0.148 | -0.62 | -0.461 | -0.374 | -0.0666 | -0.401 | 0.105 | -0.122 | -0.00783 |
| CTAACAAGGTGAACAAGGTCGTTGATTACTATTC | 1.46 | 1.2 | 0.00841 | 1.71 | -0.084 | 2.7 | 1.75 | 1.73 | 0.38 | 1.18 | 4.02 | 3.71 | 0.498 | 0.744 | 0.877 | 2.67 | 1.4 | 2.21 | 0.514 | 2.27 |
| CCTACTGGGCCAAAAAGGACATTGATGCCGATAA | -0.363 | -0.495 | -0.28 | -0.539 | -0.727 | -0.00322 | 1.04 | 1.6 | 0.0632 | 1.17 | 3.5 | 2.63 | -0.447 | 0.0111 | 0.363 | -0.396 | 0.177 | -0.191 | 0.526 | 0.68 |
| CCTAGCAGCCCAATCTGGGTCACTCAAGGCTTGA | 0.0445 | 0.132 | -0.399 | 0.523 | -0.695 | 2.93 | 1.6 | 1.71 | -0.36 | 1.1 | 3.69 | 4.29 | -0.334 | -0.918 | 0.624 | 0.268 | -0.803 | 1.12 | -0.169 | 0.878 |
